Sampled rows, rich in hits. Any-hit rate of the full collection: about 19%.
IL-1B inflam inh: qHTS for Inhibitors of Inflammasome Signaling: IL-1-beta AlphaLISA Primary Screen | THP-1 LPS/ATP IL-1B secretion, AlphaLISA, 16 h; active compounds read low | activity change, % at 57.5 µM | 360,000 tested, 4.7% active | AID 743279, 2014; in the data active = activity change below about -50%; inconclusive = mostly about -30% to -49%
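THP-1 cells pretreated 1 hr with compounds (up to 57.5 uM final), then stimulated with LPS (250 ng/mL final) plus ATP (1.25 mM final); secreted IL-1B measured by AlphaLISA after 16 hr, decreased signal indicating inhibition.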
HT1080-NT tox: qHTS for induction of synthetic lethality in tumor cells producing 2HG: qHTS for the HT-1080-NT fibrosarcoma cell line | HT-1080-NT fibrosarcoma viability, CellTiter-Glo ATP luminescence, 48 h | 360,000 tested, 1.6% active | Potency, µM (highest dose often 46.1 µM), most hits filed as cytotoxic;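 also: NT is the 2HG producing partner of a matched IDH1 knockdown line; nearly all actives have a fitted effect of over 55% in size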
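Compounds were tested in concentration-response format on HT-1080-NT cells for 48 hours at 37 degrees C. Cell viability came from CellTiter-Glo luminescence; curves were classified by r2, response magnitude and activity.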
HT1080 IDH1KD tx: qHTS for induction of synthetic lethality in tumor cells producing 2HG: qHTS for the HT-1080-IDH1KD cell line; HT-1080 IDH1 knockdown viability, ATP luminescence, 48 h; Potency, µM (top dose mostly 46.1 µM), hits mostly cytotoxic; 360,000 tested, 2% active; AID 686971, 2013
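Assay cells: HT-1080 with IDH1 knockdown, 750 per well, RPMI/5% FBS. Exposure: 48 h at 37 °C following 2 h pre-incubation. Read: CellTiter-Glo luminescence; fitted concentration-response, curve class assigned.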
DT40 TDP1 CPT: qHTS for Inhibitors of human tyrosyl-DNA phosphodiesterase 1 (TDP1): qHTS in cells in presence of CPT; AID 686979, 2013; 420,000 tested, 12% active; chicken DT40 Tdp1-/-;hTDP1 cells + 20 nM CPT, ATP luminescence, 48 h; Potency, µM (titrated, usually from 46.2 µM), actives largely listed as inhibitors; also: nearly all actives have a fitted effect of over 55% in size
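Chicken DT40 Tdp1-/- cells stably complemented with human TDP1 were seeded at 400 cells/well in medium containing 20 nM camptothecin, exposed to pin-transferred compounds, and grown at 37 °C for at least 48 hr. Viability was read as ATP luminescence.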
DT40 TDP1 no CPT: qHTS for Inhibitors of human tyrosyl-DNA phosphodiesterase 1 (TDP1): qHTS in cells in absence of CPT | AID 686978, 2013 | DT40 Tdp1-/- hTDP1 cells, no CPT, ATP luminescence, 48 h | Potency, µM (doses to about 46.2 µM), usual class: inhibitors | 420,000 tested, 15% active; also: nearly all actives have a fitted effect of over 55% in size
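Readout: luminescence from CellTiter-Glo after 30 min in the dark at RT. Cells: DT40 Tdp1-/- with stable hTDP1, 400/well. Exposure: compounds alone, ≥48 hr, 37 °C.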
Each line names hits and unclear results; the compound was inactive in the other large screens. Unless noted, calls follow the shape of the dose curve; as a rule, active = well fitted curve in the direction sought with a large enough effect; inconclusive = small, poorly fitted or top-dose-only effect, or another doubt; inactive = no such curve, though single readings can be large; an effect the other way counts as inactive or inconclusive.

NS(=O)(=O)c1ccc(CCNc2nn3c(-c4ccc(F)c(Cl)c4)cnc3s2)cc1	IL-1B inflam inh inconclusive, HT1080-NT tox inconclusive, HT1080 IDH1KD tx 12µM, DT40 TDP1 CPT 16µM, DT40 TDP1 no CPT 23µM
CN1C2CCC1/C(=C/c1ccccn1)C(=O)/C2=C\c1ccccn1	IL-1B inflam inh -101, HT1080-NT tox 1.2µM, HT1080 IDH1KD tx 0.82µM, DT40 TDP1 CPT 0.52µM, DT40 TDP1 no CPT 0.65µM
CCC12C=CCN3CCC4(c5ccc(OC)cc5N(C)C4[C@@](O)(C(=O)OC)C1OC(C)=O)C32 (some centres undefined)	none (no result: IL-1B inflam inh, HT1080-NT tox, HT1080 IDH1KD tx)
O=C(Nc1cccc(Cl)c1)OC1CN2CCC1CC2 (centres undefined)	IL-1B inflam inh inconclusive, DT40 TDP1 CPT 5.2µM, DT40 TDP1 no CPT 5.2µM
Cc1ccc(-n2nc3c(=O)n(CC(=O)Nc4ccccc4F)nc(C)c3c2C)c(C)c1	DT40 TDP1 CPT inconclusive, DT40 TDP1 no CPT 18µM (no result: IL-1B inflam inh, HT1080-NT tox, HT1080 IDH1KD tx)
C=CCn1c(O)c(C(CC)=NCCc2ccccc2)c(=O)[nH]c1=O	DT40 TDP1 CPT inconclusive, DT40 TDP1 no CPT inconclusive
O=c1[nH]cnc2nc(-c3ccc(N(CCCl)CCCl)cc3)[nH]c12	HT1080-NT tox inconclusive, HT1080 IDH1KD tx 0.65µM, DT40 TDP1 CPT inconclusive, DT40 TDP1 no CPT inconclusive
NS(=O)(=O)c1ccc(CCNc2ccn3nc(-c4cccc(C(F)(F)F)c4)cc3n2)cc1	HT1080-NT tox inconclusive, DT40 TDP1 CPT inconclusive, DT40 TDP1 no CPT inconclusive
COc1ccc(Cn2c(=O)oc3ccc(C)cc32)cc1OC	DT40 TDP1 CPT 15µM, DT40 TDP1 no CPT 18µM
Cc1ccc(C(O)(c2ccc(C)c(C)c2)C2CN3CCC2CC3)cc1C (centres undefined)	IL-1B inflam inh -86, HT1080-NT tox inconclusive, HT1080 IDH1KD tx inconclusive, DT40 TDP1 CPT 3.7µM, DT40 TDP1 no CPT 2.3µM
CC[N+](C)(CC)CCCCOc1ccc2c(c1)C(=O)c1cc(OCCCC[N+](C)(CC)CC)ccc1-2	DT40 TDP1 CPT inconclusive, DT40 TDP1 no CPT 29µM
CCOC(=O)[C@]12Cc3cc(OC)ccc3[C@H]1N(C1CCCCC1)C(=O)c1ccccc12	IL-1B inflam inh -122, HT1080-NT tox 2.6µM, HT1080 IDH1KD tx 2.3µM, DT40 TDP1 CPT 2.1µM, DT40 TDP1 no CPT 2.3µM
CN1C(=O)C(O)N=C(c2ccccc2)c2cc(Cl)ccc21 (centres undefined)	none (no result: IL-1B inflam inh, HT1080-NT tox, HT1080 IDH1KD tx)
Cc1cc(C)n2nc(SC(C)C(=O)N3CCC4(CC3)OCCO4)nc2n1 (centres undefined)	none
C=CCN1CCCC1CNC(=O)c1cc2[nH]nnc2cc1OC (centres undefined)	DT40 TDP1 no CPT inconclusive
Cc1ccccc1C(O)(Cc1ccccc1)C1CN2CCC1CC2 (centres undefined)	IL-1B inflam inh inconclusive, HT1080-NT tox inconclusive, HT1080 IDH1KD tx inconclusive, DT40 TDP1 CPT 18µM, DT40 TDP1 no CPT 18µM
CCCCCCCCCC[N+](C)(C)CCCCCCCCCC	DT40 TDP1 CPT 1.3µM, DT40 TDP1 no CPT 0.94µM (no result: IL-1B inflam inh, HT1080-NT tox, HT1080 IDH1KD tx)
CC(C)n1c(/C=C/[C@@H](O)C[C@@H](O)CC(=O)O)c(-c2ccc(F)cc2)c2ccccc21	HT1080-NT tox 1.5µM, HT1080 IDH1KD tx 1.5µM, DT40 TDP1 CPT 15µM, DT40 TDP1 no CPT 9.2µM
Cc1cc(N)n(C2CCN(C)CC2)n1	DT40 TDP1 CPT inconclusive
CCCCCCCCCCCCCCCCCC[N+](C)(C)CCC[Si](OC)(OC)OC	DT40 TDP1 CPT 24µM, DT40 TDP1 no CPT 12µM (no result: IL-1B inflam inh, HT1080-NT tox, HT1080 IDH1KD tx)
O=C(Nc1ccc(Cl)cc1)OC1CN2CCC1CC2 (centres undefined)	IL-1B inflam inh -52
COC(=O)C1=C(c2cccc(OCc3ccccc3)c2)C[C@@H]2CC[C@H]1N2C(=O)NCc1ccc2[nH]ccc2c1	DT40 TDP1 CPT inconclusive, DT40 TDP1 no CPT inconclusive
CCN(CC)C(=O)c1ccc(NC(=O)Cn2nc(C)c3ccccc3c2=O)cc1	none
C/C=C1/C[N@@+]2(C)CC[C@]34C(=C(C=O)[C@H]1C[C@H]32)Nc1ccccc14	none (no result: IL-1B inflam inh, HT1080-NT tox, HT1080 IDH1KD tx)
COc1ccccc1NC(=O)c1oc2ccccc2c1NC(=O)c1ccccc1C(F)(F)F	DT40 TDP1 CPT 3.7µM, DT40 TDP1 no CPT 5.2µM (no result: IL-1B inflam inh, HT1080-NT tox, HT1080 IDH1KD tx)
CN(C)C(=O)Oc1cccc(NC(=O)c2ccccc2C(F)(F)F)c1	none
C=CCn1c(O)c(C(=O)CCCCCC)c(=O)[nH]c1=O	HT1080-NT tox inconclusive, HT1080 IDH1KD tx inconclusive, DT40 TDP1 CPT 12µM, DT40 TDP1 no CPT 8.2µM
COc1ccc(NC(=O)[C@@H](NC(=O)N2C[C@H]3C[C@@H](C2)c2cccc(=O)n2C3)C(C)C)cc1	none
O=C(Nc1ccccc1Cl)OC1CN2CCC1CC2 (centres undefined)	DT40 TDP1 no CPT inconclusive
CCn1c(O)c(/C=N/NC(=O)c2ccncc2)c(=O)[nH]c1=S	none
Fc1ccccc1CNC1CN2CCC1CC2 (centres undefined)	DT40 TDP1 CPT inconclusive, DT40 TDP1 no CPT inconclusive
CC(C)CN1CCN(Cc2cccc3c2OCO3)CC1CCO (centres undefined)	none
CCCCCC[N+](=O)[O-]	none
C=CCn1c(O)c(C(CC)=NCCc2c[nH]c3ccccc23)c(=O)[nH]c1=O	HT1080-NT tox inconclusive, HT1080 IDH1KD tx inconclusive, DT40 TDP1 CPT inconclusive, DT40 TDP1 no CPT 16µM
Cc1ccc(C)c(NC(=O)Cn2nc(C)c3nn(-c4ccc(Cl)cc4)c(C)c3c2=O)c1	DT40 TDP1 CPT 23µM, DT40 TDP1 no CPT 18µM (no result: IL-1B inflam inh, HT1080-NT tox, HT1080 IDH1KD tx)
CCc1ccccc1NC(=O)N1C[C@H]2C[C@@H](C1)c1cccc(=O)n1C2	none
CCOC(=O)[C@]12Cc3cc(Cl)ccc3[C@H]1N(C1CCCCC1)C(=O)c1ccccc12	IL-1B inflam inh -114, HT1080-NT tox 2.3µM, HT1080 IDH1KD tx 2.3µM, DT40 TDP1 CPT 2.3µM, DT40 TDP1 no CPT 2.3µM
Cc1ccc(O)c(CN2CCC3CCC(C3)C2)c1 (centres undefined)	none
CCCCCCCCCCCCCCCC[N+](C)(C)C	HT1080-NT tox 12µM, HT1080 IDH1KD tx inconclusive, DT40 TDP1 CPT 2.3µM, DT40 TDP1 no CPT 1.8µM
COc1ccc(F)cc1CN1CCN(C(=O)CCC(=O)Nc2nnc(CC(C)C)s2)CC1	DT40 TDP1 CPT inconclusive, DT40 TDP1 no CPT inconclusive
CCC(=O)N1CC(=O)Nc2ccc(Br)cc2C1c1ccccc1 (centres undefined)	none
CCn1c(O)c(/C=N/NC(=O)c2ccccc2)c(=O)n(CC)c1=S	DT40 TDP1 CPT inconclusive, DT40 TDP1 no CPT 29µM

Screens as filed in PubChem.
